Data from PubChem BioAssay AID1159580 (chemical genetic matrix, 2015).
Where “and” joins values, the source holds several entries; their conditions need not be identical. Identical values can stand only once. Screen size: about 5,500 compounds; about 2,000 (36%) were called active. Inconclusive results (about 18%) are left out. No stated cut-off is given here; in the data, active means normalized growth mostly below about 0.91 (no sharp cut-off); inconclusive means no clear call, values can overlap the other calls; inactive means mostly above about 0.92. The list shows a part of the results.

Assay: chemical genetic growth profiling, strain panel (AID 1159580);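 further: tested at 20 µM; growth read once vehicle control cultures reached saturation at 30 °C; 1 = growth at the plate median or of vehicle wells; lower values mean less growth of the strain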
Conditions: S. cerevisiae deletion strains, growth OD

Measured: normalized growth

NC(=O)c1cccc(N)c1
inactive: locus YAL013W, strain DEP1, active compounds read low 1 and 1.01 | locus YAL021C, strain ccr4, active compounds read low 0.979 | locus YAL026C, strain drs2, active compounds read low 0.97 | locus YAL030W, strain snc1, active compounds read low 0.992 | locus YAL040C, strain CLN3, active compounds read low 1 | locus YBL061C, strain skt5, active compounds read low 0.977 | locus YBR009C, strain hhf1, active compounds read low 0.998 | locus YBR021W, strain FUR4, active compounds read low 0.968 | locus YBR023C, strain chs3, active compounds read low 0.981 | locus YBR171W, strain sec66, active compounds read low 0.962 | locus YBR229C, strain ROT2, active compounds read low 1 | locus YBR231C, strain swc5, active compounds read low 0.967 | locus YBR279W, strain paf1, active compounds read low 0.99 | locus YCL011C, strain gbp2, active compounds read low 0.957 | locus YCL016C, strain dcc1, active compounds read low 0.988 | locus YCL029C, strain bik1, active compounds read low 1 | locus YCL061C, strain MRC1 (second series), active compounds read low 1 | locus YCL069W, strain vba3, active compounds read low 0.962 | locus YCR088W, strain abp1, active compounds read low 0.972 | locus YDL005C, strain med2, active compounds read low 0.969 | locus YDL035C, strain GPR1, active compounds read low 1 | locus YDL040C, strain nat1, active compounds read low 0.988 | locus YDL074C, strain BRE1, active compounds read low 1.01 | locus YDL101C, strain DUN1, active compounds read low 1.01 | locus YDL134C, strain PPH21, active compounds read low 0.999 | locus YDL185W, strain tfp1, active compounds read low 1.01 | locus YDL192W, strain arf1, active compounds read low 0.999 | locus YDR001C, strain nth1, active compounds read low 0.979 | locus YDR069C, strain doa4, active compounds read low 0.966 | locus YDR101C, strain arx1, active compounds read low 0.987 | locus YDR137W, strain rgp1, active compounds read low 0.976 | locus YDR150W, strain NUM1, active compounds read low 1.01 | locus YDR159W, strain sac3, active compounds read low 0.965 | locus YDR162C, strain NBP2, active compounds read low 1 | locus YDR195W, strain ref2 0.958 | locus YDR297W, strain sur2, active compounds read low 0.98 | locus YDR318W, strain mcm21, active compounds read low 0.985 | locus YDR334W, strain swr1, active compounds read low 0.96 | locus YDR335W, strain msn5, active compounds read low 0.97 | locus YDR363W, strain ESC2, active compounds read low 1 | locus YDR388W, active compounds read low 0.993 | locus YDR392W, strain spt3, active compounds read low 0.965 | locus YDR502C, strain sam2, active compounds read low 1.01 | locus YEL003W, strain gim4, active compounds read low 0.979 | locus YEL037C, strain rad23, active compounds read low 0.969 | locus YEL061C, strain CIN8 (second series), active compounds read low 0.954 | locus YEL061C, strain CIN8, active compounds read low 1.01 | locus YER002W, strain NOP16, active compounds read low 1.02 | locus YER015W, strain faa2, active compounds read low 0.983 | locus YER016W, strain bim1, active compounds read low 0.977 | locus YER110C, active compounds read low 0.996 | locus YER111C, strain swi4, active compounds read low 0.966 | locus YER155C, strain BEM2 (second series), active compounds read low 0.965 | locus YER155C, strain BEM2, active compounds read low 0.99 | locus YER167W, strain BCK2, active compounds read low 1 | locus YFR010W, strain ubp6, active compounds read low 0.968 | locus YGL078C, strain dbp3, active compounds read low 1 | locus YGL086W, strain mad1, active compounds read low 0.988 | locus YGL167C, strain pmr1, active compounds read low 0.981 | locus YGL173C, strain kem1, active compounds read low 0.984 | locus YGL227W, strain vid30, active compounds read low 0.966 | locus YGL240W, strain doc1, active compounds read low 0.969 | locus YGL248W, strain PDE1, active compounds read low 1 | locus YGL253W, strain hxk2, active compounds read low 0.963 | locus YGR078C, strain PAC10, active compounds read low 1 and 1.05 | locus YGR135W, strain pre9, active compounds read low 0.986 | locus YGR229C, strain SMI1, active compounds read low 1.01 | locus YGR252W, strain gcn5, active compounds read low 0.978 | locus YHR013C, strain ard1, active compounds read low 0.972 | locus YHR027C, strain rpn1, active compounds read low 0.974 | locus YHR030C, strain SLT2, active compounds read low 1.01 | locus YHR079C, strain IRE1 (second series), active compounds read low 0.994 | locus YHR094C, strain hxt1, active compounds read low 0.998 | locus YHR129C, strain ARP1, active compounds read low 1 | locus YHR142W, strain chs7, active compounds read low 0.968 | locus YHR200W, strain rpn10, active compounds read low 0.993 | locus YIL066C, strain RNR3, active compounds read low 1 | locus YIL073C, strain SPO22, active compounds read low 1.02 | locus YIL125W, strain kgd1, active compounds read low 0.996 | locus YIR030C, strain dcg1, active compounds read low 0.996 | locus YJL092W, strain hpr5, active compounds read low 0.954 | locus YJL095W, strain BCK1 (second series), active compounds read low 0.979 | locus YJL095W, strain BCK1, active compounds read low 1 | locus YJL115W, strain asf1, active compounds read low 0.966 | locus YJL129C, strain trk1, active compounds read low 0.965 | locus YJL134W, strain LCB3, active compounds read low 1 | locus YJL154C, strain vps35, active compounds read low 0.979 | locus YJL164C, strain tpk1, active compounds read low 1 | locus YJL166W, strain qcr8, active compounds read low 1.01 | locus YJL168C, strain set2, active compounds read low 0.99 | locus YJL187C, strain SWE1 (second series), active compounds read low 1.01 | locus YJL187C, strain SWE1, active compounds read low 0.968
